Measurements taken from the supplement of paper PMC6555819.

Columns and labels:
Assay in all cases: PBM binding z-score (relative to random genomic background probes); higher = stronger binding; sequences stand for … in GC…GCGATTGACAGCGTAGAATGAAGG
[1] = system: FXR:RXRa (NR concentration 270 nM, RXRa partner concentration 90 nM)
Summary of the method: (§1)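 Random background probes are the reference for binding z-scores. These scores derive from regression-normalized fluorescence on custom Agilent 4×180K protein-binding microarrays incubated 1 h with ligand-free nuclear receptor dimers. Binding was detected with antibodies against each partner (one per run).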

[2] = system: LXRa:RXRa (NR concentration 270 nM, RXRa partner concentration 90 nM)
Summary of the method: as §1

[3] = system: LXRa homodimer (NR concentration 270 nM)
Summary of the method: as §1

[4] = system: LXRb:RXRa (NR concentration 270 nM, RXRa partner concentration 90 nM)
Summary of the method: as §1

[5] = system: LXRb homodimer (NR concentration 270 nM)
Summary of the method: as §1

[6] = system: PPARa:RXRa (NR concentration 270 nM, RXRa partner concentration 90 nM)
Summary of the method: as §1

[7] = system: PPARg:RXRa (NR concentration 180 nM, RXRa partner concentration 90 nM)
Summary of the method: as §1

[8] = system: PPARg:RXRa 270nM:90nM, anti-RXR (NR concentration 270 nM, RXRa partner concentration 90 nM)
Summary of the method: as §1

[9] = system: PPARg:RXRa 30nM:10nM, anti-RXR (NR concentration 30 nM, RXRa partner concentration 10 nM)
Summary of the method: as §1

[10] = system: PPARg:RXRa 90nM:30nM, anti-RXR (NR concentration 90 nM, RXRa partner concentration 30 nM)
Summary of the method: as §1

[11] = system: PPARg:RXRa DBDmut IVT, anti-RXR (DBD mutation: RXRa K156A/R161A, NR concentration 270 nM, RXRa partner concentration 90 nM)
Summary of the method: as §1

[12] = system: PPARg:RXRa IVT, anti-PPARg (NR concentration 270 nM, RXRa partner concentration 90 nM)
Summary of the method: as §1

[13] = system: PPARg DBDmut:RXRa IVT, anti-PPARg (DBD mutation: PPARg1 K132A/R137A, NR concentration 270 nM, RXRa partner concentration 90 nM)
Summary of the method: as §1

[14] = system: PPARg DBDmut IVT, anti-PPARg (DBD mutation: PPARg1 K132A/R137A, NR concentration 270 nM)
Summary of the method: as §1

[15] = system: PPARg homodimer (NR concentration 180 nM)
Summary of the method: as §1

[16] = system: PXR:RXRa (NR concentration 270 nM, RXRa partner concentration 90 nM)
Summary of the method: as §1

[17] = system: PXR homodimer (NR concentration 270 nM)
Summary of the method: as §1

[18] = system: RARa:RXR (NR concentration 270 nM, RXRa partner concentration 90 nM)
Summary of the method: as §1

[19] = system: RARa homodimer (NR concentration 270 nM)
Summary of the method: as §1

[20] = system: RARb:RXRa (NR concentration 270 nM, RXRa partner concentration 90 nM)
Summary of the method: as §1

Sequence	PBM binding z-score [1]	PBM binding z-score [2]	PBM binding z-score [3]	PBM binding z-score [4]	PBM binding z-score [5]	PBM binding z-score [6]	PBM binding z-score [7]	PBM binding z-score [8]	PBM binding z-score [9]	PBM binding z-score [10]	PBM binding z-score [11]	PBM binding z-score [12]	PBM binding z-score [13]	PBM binding z-score [14]	PBM binding z-score [15]	PBM binding z-score [16]	PBM binding z-score [17]	PBM binding z-score [18]	PBM binding z-score [19]	PBM binding z-score [20]
GCTGCTAGGTCAGGTTGGTTAGCTAACGGGTACG	1.06	0.689	-0.475	0.322	-0.199	1.24	0.149	0.709	-0.629	0.079	3.18	1.92	-0.902	-0.404	0.608	0.32	-0.467	0.712	-0.719	3.07
CGTCCAAGGTAAAAGGTCAGTGAAGAGATGACGG	3.59	3.34	0.701	3.27	-0.538	5.23	6.53	6.49	4.59	6.15	0.99	3.62	-0.145	0.215	2.6	3.83	0.564	5.16	1.15	4.44
TCTGCTAGGTCAGTTGGCCAGCTAACGAGCTGCC	0.857	0.327	-0.78	-0.127	-0.163	1.2	-0.0379	1.3	0.758	1.1	2.81	2.82	0.783	0.614	-0.509	-0.116	-0.845	0.0154	-1.78	3.44
TTACCACGGTGAAAGGTCGTTGATGCACGCCTTG	1.82	1.94	0.347	1.79	-0.318	4.03	6.35	6.53	5.02	6.87	0.591	3.21	0.23	0.773	1.78	2.43	0.446	2.56	0.421	1.94
TCTTGTAGATCAATAGACGTTAAGAAAGTGCGCT	0.594	0.28	-0.214	0.165	0.106	0.212	-0.0755	1.51	2.76	2.26	1.93	0.361	0.093	1.4	-0.0841	0.0599	-0.0185	0.0974	0.424	-0.173
CCTGCTACGTCAATGGTCAGCTAAAGCAGCTCGC	-0.5	-0.409	-0.45	-0.531	-0.36	-0.295	-0.37	-0.498	-0.833	-0.566	0.218	-0.566	-1.15	-0.483	-0.41	-0.469	-0.413	-0.14	-0.629	0.0938
TTTATTAGTTGAAGGGCAACCGACGAGTCCGTTT	0.831	0.834	0.746	0.739	0.614	0.899	0.644	1.71	1.09	1.95	0.976	0.967	0.878	1.23	1.41	0.818	1.45	0.575	1.48	1.68
ACAGACAGGTGATGACGGTAACTCAGGCTATCAT	-0.347	-0.186	-0.31	-0.476	-0.424	-0.121	0.839	-0.227	-0.335	-0.0238	0.226	0.0775	-0.319	-0.184	-0.306	-0.319	-0.0472	-0.196	0.273	0.237
CCTACCGGGCCAAAAAGGTCATTGATGCCGATAA	3.51	4.28	3.75	4.21	0.286	4.55	1.69	3	0.292	1.97	-0.0213	1.89	-0.195	-1.09	3.48	5	5.72	5.47	1.6	3.96
GGAACGAGGGCATTCGGGTTGATAGCATGGCGAT	1.28	1.22	-0.291	0.287	-0.152	1.74	0.887	0.703	-0.367	0.323	2.77	2.27	0.359	-0.376	0.523	3.69	2.77	0.733	-0.569	1.86
GCGACTGGGGCACAGCAGGTTACCATAAGGTTGG	0.178	0.265	-0.715	-0.0951	-1.1	0.996	1.75	1.45	-0.344	0.859	5.07	4.28	-0.331	-0.666	0.354	0.113	-0.29	0.435	-0.475	0.997
TCTTGTAGAACAAAGGTTAAGAAAGCCGAAGCCT	1.11	1.68	-0.0357	1.97	-0.155	4.32	7.84	7.99	7.71	8.74	2.26	3.87	0.00137	0.832	0.868	1.31	-0.451	2.33	0.221	1.81
ACAGGCAGGTGAGTGAAGGTAACTCAGCTGGACG	0.139	-0.0924	-0.455	-0.499	-0.66	0.119	0.199	-0.206	-0.505	-0.636	0.549	0.264	-0.867	-0.655	-0.302	-0.384	-0.354	-0.019	-0.662	0.283
TAGCCTAGGTCTTGGGCCAGTATACCACGCGAAC	-0.302	-0.359	-0.58	-0.334	-0.384	-0.242	0.0651	-0.286	-0.619	-0.51	-0.718	-0.4	-0.0485	-0.703	-0.0751	-0.448	-0.379	-0.298	-0.982	0.162
CCTAGCAGGCCAATCTGGGTCACTCAGGGCTTGA	0.175	0.973	-0.637	0.336	-1.06	2.61	1.81	2.15	-0.232	1.52	3.91	4.83	0.915	-1.07	0.808	0.386	-0.579	1.64	-0.57	1.35
